Data published in PubChem BioAssay (NCATS).
Inconclusive results are not listed. Calls of active or inactive are those of the source. Unless noted, calls come from the whole dose curve; as a rule, active = well fitted curve in the direction sought with a large enough effect; inconclusive = small, poorly fitted or top-dose-only effect, or another doubt; inactive = no such curve, though single readings can be large; an effect the other way counts as inactive or inconclusive.

Assays:
[1] = Cell Viability - BJ (AID 421; calls by dose curve;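 note: potency is the fitted concentration of half-maximal effect; cells exposed to compound for 40 hours at 37 °C before readout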); settings: BJ fibroblast viability, qHTS
Outline: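 Quantitative HTS: ATP depletion in BJ cells after 40 hr compound exposure in complete culture medium, detected with CellTiter-Glo; AC50 from standard Hill fits.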

[2] = Cell Viability - Jurkat (AID 426;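 active = dose-dependent loss of cell ATP signal giving a full or clear fitted curve, ranked by lower potency value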;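 note: potency is the fitted concentration of half-maximal effect; cells exposed to compound for 40 hours at 37 °C before ATP read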); settings: qHTS
Outline: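 Luminescent ATP read-out (CellTiter-Glo, 20 min at room temperature) after 40 hr compound exposure at 37 °C of Jurkat E6-1 cells, 5000/well. Decreased ATP taken as cytotoxicity; AC50 from standard Hill equation.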

[3] = Cell Viability - Hek293 (AID 427;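 active = compounds whose dose-response curve shows a full or clear partial loss of cell viability, called from curve shape rather than a numeric limit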;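 note: potency is the fitted concentration of half-maximal effect; cells exposed to compound for 40 hours at 37 °C before reading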); settings: qHTS
Outline: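 AC50 values derive from Hill-modelled concentration-response of ATP-based luminescence, normalized between DMSO-only and 100 uM tamoxifen controls. Cells were exposed in complete culture medium for 40 hr at 37 °C before detection.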

[4] = Cell Viability - HepG2 (AID 433; calls by dose curve;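 note: potency is the fitted concentration of half-maximal effect; potency for ATP loss meaning cytotoxicity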); settings: qHTS
Outline: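 Cytotoxicity is scored as loss of intracellular ATP in HepG2 cells exposed to compounds for 40 h. Concentration-response curves, normalized to DMSO and 100 uM tamoxifen, give AC50 values.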

[5] = Cell Viability - SK-N-SH (AID 435; calls by dose curve; note: potency is the fitted concentration of half-maximal effect); settings: SK-N-SH neuroblastoma cell viability qHTS
Outline: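 Cells seeded at 1500 per well and incubated 5 hr at 37 °C. Compound added, then 40 hr at 37 °C. CellTiter-Glo added, 20 min at room temperature, luminescence read.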

[6] = biological target: Mitogen-activated protein kinase 10 (Mus musculus) (UniProt Q61831); assay: JNK3 AlphaScreen Assay (AID 530; active = well fitted curve in either direction with a large enough effect, not every such curve was filed as active;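 note: kinase came from lysate of stimulated human HepG2 cells; signal reports phosphorylation of biotinylated GST-cJun 1-79 at Ser73 with 10 µM ATP; % is set by controls: 0 for no effect and ±100 for the full control effect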); settings: JNK3 lysate, c-Jun phosphorylation; series mostly up to 57.1 µM
Outline: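 Kinase buffer: 20 mM Tris-HCl pH 7.6, 10 mM MgCl2, 1 mM DTT, 0.1 mM Na3VO4, 0.01% Tween-20; ATP 10 uM. Substrate biotin-GST-cJun(1-79), enzyme from activated HepG2 lysates. Detection by Ser73 phospho-antibody AlphaScreen.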

[7] = Cell Viability - N2a (AID 540); settings: N2a mouse neuroblastoma cell viability; activity change, negative = cytotoxicity: at 92.2 µM (top of the series);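 note: plate controls were DMSO alone for no effect and tamoxifen control for full effect; nearly all actives have a fitted effect of over 45% in size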
Outline: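 N2a mouse neuroblastoma, 1500 cells/well, 5 hr settle; compound 40 hr, 37 °C; CellTiter-Glo 20 min RT; luminescence; Hill-fit AC50.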

[8] = Cell Viability - NIH 3T3 (AID 541); settings: NIH 3T3 cell viability, qHTS; activity change, negative = cytotoxicity: at 92.2 µM (top of the series);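 note: plate controls were DMSO alone for no effect and tamoxifen positive control for full effect; nearly all actives have a fitted effect of over 25% in size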
Outline: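 qHTS format; 40 hr compound exposure, 37 °C; CellTiter-Glo luminescence (cellular ATP) read-out after 20 min at RT. Decrease in ATP = cytotoxicity; AC50 from standard Hill fit.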

[9] = Cell Viability - HUV-EC-C (AID 542); settings: HUV-EC-C endothelial cell viability, qHTS; series mostly up to 92.2 µM; note: % is set by controls: 0 for no effect and ±100 for the full control effect; nearly all actives have a fitted effect of over 35% in size
Outline: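 Luminescent ATP read-out (CellTiter-Glo, 20 min room temperature) after 40 hr compound treatment of HUV-EC-C cells at 37 °C. Concentration-response data fitted with the standard Hill equation to give AC50; tamoxifen and doxorubicin served as positive controls.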

[10] = Cell Viability - H-4-II-E (AID 543); settings: H-4-II-E rat hepatoma viability; series mostly up to 92.2 µM; note: % is set by controls: 0 for no effect and ±100 for the full control effect; nearly all actives have a fitted effect of over 35% in size
Outline: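 qHTS, rat hepatoma H-4-II-E, 1500 cells/well; 40 hr compound exposure, 37 °C; CellTiter-Glo ATP luminescence after 20 min RT; AC50 by standard Hill fit.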

[11] = Cell Viability - SH-SY5Y (AID 544); settings: SH-SY5Y neuroblastoma cell viability; viability change, negative = cytotoxic: at 92.2 µM (top of the series); note: nearly all actives have a fitted effect of over 55% in size
Outline: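 SH-SY5Y, 1500 cells/well, 5 hr pre-incubation 37 °C; cpd 40 hr 37 °C; CellTiter-Glo 20 min RT; luminescence (ATP) read. qHTS concentration-response, Hill fit → AC50. Tamoxifen, doxorubicin as positive controls.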

[12] = Cell Viability - Renal Proximal Tubule (AID 545); settings: renal proximal tubule cells viability, primary cells of rat origin; series mostly up to 91.7 µM; note: nearly all actives have a fitted effect of over 40% in size
Outline: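 Cytotoxicity is scored as a concentration-dependent drop in cellular ATP in primary rat renal proximal tubule cells exposed for 40 hr. AC50 derives from Hill modelling.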

[13] = Cell Viability - Mesenchymal (AID 546); settings: mesenchymal cells viability, qHTS; series mostly up to 91.7 µM;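 note: cells exposed to compound for 40 hours before reading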
Outline: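 CellTiter-Glo luminescence (intracellular ATP, 20 min room temperature) after 40 hr compound exposure at 37 °C of 1000 glomerulus-derived human kidney mesenchymal cells/well; AC50 values obtained by fitting qHTS concentration-response data to the Hill equation.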

[14] = Cellular Toxicity (caspase-3) HepG2 (AID 654); settings: HepG2 caspase-3 activation, luminescence; series mostly up to 92.2 µM;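 note: cells exposed to compound for 16 hours before reading; 0% = DMSO alone and 100% = caspase signal from 100 µM tamoxifen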
Outline: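 Luminescent Caspase-Glo 3/7 readout after 16 hr compound exposure of human hepatocellular carcinoma HepG2 cells at 37 °C; qHTS concentration-response, normalized DMSO = 0%, 100 uM tamoxifen = 100%; AC50 by standard Hill equation.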

[15] = Cellular Toxicity (caspase-3) Jurkat (AID 655); settings: Jurkat caspase-3 activation, luminescence; caspase-3 activation: at 92.2 µM (top of the series), DMSO = 0%, tamoxifen = 100%;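 note: cells exposed to compound for 16 h at 37 °C before reading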
Outline: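 Caspase 3/7 activation is scored as increased luminescence in Jurkat cells cultured with compound for 16 hours in complete medium. AC50 values come from Hill fits of qHTS concentration-response data normalized to DMSO and 100 uM tamoxifen controls.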

[16] = Cellular Toxicity (caspase-3) HUV-EC-C (AID 656); settings: HUV-EC-C cells, caspase-3 activation (apoptosis), vehicle = 0, 100 µM tamoxifen = 100%; series mostly up to 92.2 µM
Outline: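 Read-out: luminescence proportional to caspase 3/7 activity, measured 20 min after adding Caspase-Glo 3/7 reagent. Cells (HUV-EC-C) had received compound for 16 hr at 37°C. Increases relative to DMSO and 100 uM tamoxifen gave concentration-response AC50 values.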

[17] = Cellular Toxicity (caspase-3) SHSY5Y (AID 657); settings: SH-SY5Y caspase-3 activation, DMSO zero, 10 µM staurosporine = 100%; series mostly up to 91.7 µM;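 note: cells exposed to compound for 16 hours at 37 °C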
Outline: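 Cells plated and incubated 5 h at 37 °C, dosed over a concentration range, incubated 16 h, then given Caspase-Glo 3/7 reagent for 1 h at room temperature before luminescence reading. Staurosporine (10 uM) defined full stimulation.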

[18] = Cellular Toxicity (caspase-3) BJ (AID 658); settings: BJ fibroblasts, luminescence, normalized: DMSO 0%, staurosporine 100%; series mostly up to 91.7 µM
Outline: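 Caspase-Glo 3/7 luminescence, read 1 hr after reagent at room temperature, in normal BJ fibroblasts exposed 16 hours at 37 °C. AC50 values from Hill-equation concentration-response, scaled between DMSO basal and 10 uM staurosporine as 100%.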

[19] = Cellular Toxicity (caspase-3) MRC-5 (AID 659); settings: MRC-5 cells, luminescence, normalized: DMSO 0%, 10 µM staurosporine 100%; series mostly up to 91.7 µM
Outline: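 Luminescent Caspase-Glo 3/7 read-out (1 h, room temperature) after a 16 h, 37 °C compound exposure of MRC-5 lung fibroblasts at 1500 cells/well. Concentration-response AC50 from Hill equation; 0% DMSO, 100% 10 uM staurosporine.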

[20] = Cell Viability - MRC5 (AID 434; calls by dose curve;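 note: potency is the fitted concentration of half-maximal effect; cells exposed to compound for 40 hours at 37 °C; potency reflects cytotoxicity seen as loss of intracellular ATP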); settings: MRC5 lung fibroblast viability, qHTS
Outline: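 AC50 values come from Hill-equation fits of intracellular ATP loss, measured by CellTiter-Glo luminescence. Normal lung fibroblasts (MRC5) had 40 hr compound treatment at 37 C, normalized between DMSO and 100 uM tamoxifen.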

c1ccc(Nc2ccccc2)cc1
inactive: Potency [1] > 92 µM | Potency [2] > 92 µM | Potency [3] > 92 µM | Potency [4] > 92 µM | Potency [5] > 92 µM | outcome [6] | activity change, negative = cytotoxicity [7] -5.87% | Potency [8] | Potency [9] | Potency [10] | Potency [11] | Potency [12] | Potency [13] | Potency [14] | caspase-3 activation [15] 1.36% | outcome [16] | outcome [17] | outcome [18] | outcome [19]

O=P(O)(OCc1ccccc1)OCc1ccccc1
inactive: Potency [1] > 92 µM | Potency [2] > 92 µM | Potency [3] > 92 µM | Potency [4] > 92 µM | Potency [5] > 92 µM | outcome [6] | activity change, negative = cytotoxicity [7] 4.67% | Potency [8] | Potency [9] | Potency [10] | Potency [11] | Potency [12] | Potency [13] | Potency [14] | outcome [16] | outcome [17] | outcome [18] | outcome [19]

O=Cc1ccc(CO)o1
inactive: Potency [1] > 92 µM | Potency [2] > 92 µM | Potency [3] > 92 µM | Potency [4] > 92 µM | Potency [5] > 92 µM | Potency [8] | Potency [9] | Potency [10] | Potency [11] | Potency [12] | Potency [13] | Potency [14] | caspase-3 activation [15] -0.436% | outcome [16] | outcome [17] | outcome [18] | outcome [19]

Cc1ccc(C)cc1
inactive: Potency [1] > 92 µM | Potency [2] > 92 µM | Potency [3] > 92 µM | Potency [4] > 92 µM | Potency [5] > 92 µM | outcome [6] | activity change, negative = cytotoxicity [7] -13.5% | Potency [8] | Potency [10] | Potency [11] | Potency [12] | Potency [13] | caspase-3 activation [15] 2.23% | outcome [16] | outcome [17] | outcome [18] | outcome [19]

CC(=O)OC(C)C
inactive: Potency [1] > 92 µM | Potency [2] > 92 µM | Potency [3] > 92 µM | Potency [4] > 92 µM | Potency [5] > 92 µM | outcome [6] | activity change, negative = cytotoxicity [7] 3.96% | Potency [8] | Potency [9] | Potency [11] | Potency [12] | Potency [13] | caspase-3 activation [15] -0.432% | outcome [16] | outcome [17] | outcome [18] | outcome [19]

O=[N+]([O-])c1cccc(C(F)(F)F)c1
inactive: Potency [1] > 92 µM | Potency [2] > 92 µM | Potency [3] > 92 µM | Potency [4] > 92 µM | Potency [5] > 92 µM | outcome [6] | activity change, negative = cytotoxicity [7] 4.54% | Potency [8] | Potency [9] | Potency [10] | Potency [11] | Potency [12] | Potency [13] | Potency [14] | caspase-3 activation [15] 0.763% | outcome [16] | outcome [17] | outcome [18] | outcome [19]

Cc1ccc2oc(=O)ccc2c1
inactive: Potency [1] > 92 µM | Potency [2] > 92 µM | Potency [3] > 92 µM | Potency [4] > 92 µM | Potency [5] > 92 µM | outcome [6] | activity change, negative = cytotoxicity [7] -1.53% | Potency [8] | Potency [9] | Potency [12] | Potency [13] | Potency [14] | caspase-3 activation [15] 0.624% | outcome [16] | outcome [17] | outcome [18] | outcome [19]

CCCCCCC=O
inactive: Potency [1] > 92 µM | Potency [2] > 92 µM | Potency [3] > 92 µM | Potency [4] > 92 µM | Potency [20] > 92 µM | outcome [6] | Potency [9] | Potency [10] | Potency [11] | Potency [12] | Potency [13] | Potency [14] | caspase-3 activation [15] 0.767% | outcome [16] | outcome [17] | outcome [18] | outcome [19]

Clc1cc(Cl)cc(Cl)c1
inactive: Potency [1] > 92 µM | Potency [2] > 92 µM | Potency [3] > 92 µM | Potency [4] > 92 µM | outcome [6] | activity change, negative = cytotoxicity [7] 4.86% | Potency [8] | Potency [9] | Potency [10] | Potency [11] | Potency [12] | Potency [13] | caspase-3 activation [15] 0.897% | outcome [16] | outcome [17] | outcome [18] | outcome [19]

O=C(O)c1cccc([N+](=O)[O-])c1
inactive: Potency [1] > 92 µM | Potency [2] > 92 µM | Potency [3] > 92 µM | Potency [4] > 92 µM | Potency [5] > 92 µM | activity change, negative = cytotoxicity [7] -0.379% | Potency [8] | Potency [9] | Potency [10] | Potency [12] | Potency [13] | Potency [14] | caspase-3 activation [15] 0.351% | outcome [16] | outcome [17] | outcome [18] | outcome [19]

OC/C(Br)=C(\Br)CO
inactive: Potency [1] > 92 µM | Potency [2] > 92 µM | Potency [3] > 92 µM | Potency [4] > 92 µM | Potency [5] > 92 µM | activity change, negative = cytotoxicity [7] -4.76% | Potency [8] | Potency [9] | Potency [10] | Potency [11] | Potency [12] | Potency [13] | Potency [14] | caspase-3 activation [15] 3.75% | outcome [16] | outcome [17] | outcome [18] | outcome [19]

Cc1ccc(C)c(O)c1
inactive: Potency [1] > 92 µM | Potency [2] > 92 µM | Potency [3] > 92 µM | Potency [4] > 92 µM | Potency [5] > 92 µM | outcome [6] | activity change, negative = cytotoxicity [7] 3.3% | Potency [8] | Potency [9] | Potency [10] | Potency [11] | Potency [13] | Potency [14] | caspase-3 activation [15] 0.228% | outcome [16] | outcome [17] | outcome [18] | outcome [19]
